Compound activity: PubChem BioAssay, The Scripps Research Institute Molecular Screening Center
GPR151 activ – activators of human GPR151, primary screen, cell-based, PathHunter beta-arrestin, luminescence | G-protein coupled receptor 151 (Homo sapiens), Q8TDV0 | PathHunter beta-arrestin GPR151 cells | activation, % at 11.2 µM | 650,000 tested, 1% active; in the data active means activation above about 4.9%;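 further: 0% = median of compound wells and 100% = cells with positive control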
FBW7 act – FBW7 E3 ligase activators, primary screen, biochemical, AlphaScreen, human. AlphaScreen FBW7–phospho-cyclin E peptide binding, activator screen. 650,000 tested, 0.13% active. F-box/WD repeat-containing protein 7 (Homo sapiens), Q969H0. normalized activity (activation), % at 26.1 µM; in the data active means normalized activity above about 1.9%;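 further: purified mutant Fbw7 with reduced substrate affinity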
Target sequence (Q969H0 whole entry, looked up): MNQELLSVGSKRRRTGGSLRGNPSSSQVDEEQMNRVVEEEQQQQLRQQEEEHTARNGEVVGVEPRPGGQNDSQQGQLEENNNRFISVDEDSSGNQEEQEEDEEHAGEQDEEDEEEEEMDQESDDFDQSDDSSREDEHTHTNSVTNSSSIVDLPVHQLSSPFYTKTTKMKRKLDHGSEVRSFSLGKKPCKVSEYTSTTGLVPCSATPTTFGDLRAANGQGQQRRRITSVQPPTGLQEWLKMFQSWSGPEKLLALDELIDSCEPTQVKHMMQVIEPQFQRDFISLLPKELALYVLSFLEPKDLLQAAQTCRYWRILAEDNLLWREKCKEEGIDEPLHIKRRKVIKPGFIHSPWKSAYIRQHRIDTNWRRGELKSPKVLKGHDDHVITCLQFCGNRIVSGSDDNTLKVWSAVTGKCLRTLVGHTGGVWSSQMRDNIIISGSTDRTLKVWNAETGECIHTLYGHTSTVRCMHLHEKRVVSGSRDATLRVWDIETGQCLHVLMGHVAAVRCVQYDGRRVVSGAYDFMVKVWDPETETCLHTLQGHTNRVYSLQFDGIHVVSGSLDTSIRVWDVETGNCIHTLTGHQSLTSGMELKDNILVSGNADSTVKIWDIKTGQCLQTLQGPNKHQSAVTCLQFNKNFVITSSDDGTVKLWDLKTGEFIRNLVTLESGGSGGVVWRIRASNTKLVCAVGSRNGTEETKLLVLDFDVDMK
MITF primary – MITF inhibitors, primary screen, biochemical, AlphaScreen, human | inhibition, % at 2.6 µM | AlphaScreen MITF homodimerization, bead proximity signal | 650,000 tested, 0.91% active | Microphthalmia-associated transcription factor (Homo sapiens), O75030; in the data active means inhibition above about 50%;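 further: 0% = vehicle wells with protein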
TEAD-YAP inh – TEAD-YAP interaction inhibition, primary screen, TEAD-YAP interaction inhibitor project, luminescence, HEK-TIYL cells; inhibition, % at 9.12 µM; AID 1259422, 2018; 640,000 tested, 1.4% active; TEAD-Gal4/YAP UAS-luciferase luminescence; in the data active means inhibition above about 32%;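 further: 0% = median of test compound wells and 100% = reference inhibitor wells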
MITF confirm – MITF inhibitors, retest of hits, confirmation, biochemical, AlphaScreen, triplicate; shares compounds with MITF primary; AlphaScreen MITF homodimerization, biotin/His-MITF beads; inhibition, % at 2.6 µM; 4,700 tested, 16% active; AID 1259372, 2018;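 active means inhibition above a cutoff derived from the DMSO control wells, cut at about 28% in these data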;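 further: 0% = MITF dimer wells with DMSO only; inhibitors lower the bead chemiluminescence by keeping MITF from dimerizing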
AS interf DR – AlphaScreen optical interference compounds, dose response, counter-screen, biochemical, HTS | AlphaScreen optical interference counterscreen, cell-free | IC50, µM | shares compounds with MITF primary | 480 tested, 6% active | AID 1259373, 2018; call rule not given here
AlphaScreen intf2 – AlphaScreen optical interference compounds, counter-screen for MITF inhibitor project, biochemical, triplicate | LysRS AlphaScreen counterscreen, signal interference | inhibition, % at 2.6 µM | AID 1259376, 2018 | 4,700 tested, 7.6% active | shares compounds with MITF primary;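 active means inhibition above a cutoff derived from the DMSO control wells, cut at about 30% in these data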
Starred values were filed as active, the others as inactive; . = no result given. Compounds with a hit are over-represented: about 3.5% of the library has one in this group of screens.

SMILES	GPR151 activ	FBW7 act	MITF primary	TEAD-YAP inh	MITF confirm	AlphaScreen intf2	others
O=C(O)CCCCC1SCC2NC(=O)NC21 (centres undefined)	-0.7	-0.4	122.2*	-1.8	124.4*	100.6*
O=C(COc1ccccc1C(=O)OC1CCCC1=O)Nc1cccc(C(F)(F)F)c1 (centres undefined)	1.7	-0.2	62.5*	5.7	72.5*	3.1	AS interf DR=>6.77
COC(=O)c1ccc2c(=O)n(Cc3ccc4c(c3)OCO4)c(SCC(=O)Nc3ccc(C)c(Cl)c3)nc2c1	-0.2	-0.1	9.6	5.4	.	.
Cc1cccc(CN2CCN(C(=O)c3ccc(F)cc3)CC2)c1	-1.2	0.9	67.6*	5.9	17.1	10.8
COc1ccc(-c2noc(N3CCCC(C(=O)Nc4ccc(NC(C)=O)nc4)C3)n2)cc1 (centres undefined)	-0.1	0.0	7.6	-1.3	.	.
O=C1NC(=O)C(Cc2cc(Cl)c3cccnc3c2O)C(=O)N1	0.6	-0.2	57.7*	3.1	82.1*	84.6*
CC(C)(C)C(=O)NCCNc1ccc(Cl)cc1[N+](=O)[O-]	3.5	0.0	86.9*	-1.3	-3.8	-2.7
O=C(NCCC1=CCCCC1)c1ccc(CNc2nc(=S)[nH]c3ccccc23)cc1	-2.1	-0.1	6.4	5.5	.	.
COC(=O)c1ccc(Cn2c([N+](=O)[O-])cnc2C)cc1	-1.0	0.2	78.1*	-1.9	-16.2	-2.5
CC1CC(C)CN(C(=O)C(C)N(C)CC(=O)Nc2ccc(Cl)cc2)C1 (centres undefined)	0.2	-0.2	50.9*	6.7	7.5	10.0
COc1ccc(N2CCN(CC(=O)Nc3ccc(N4CCOCC4)cc3)CC2)cc1	-2.3	0.2	18.8	-2.4	.	.
C#CCNc1c(C)c(C)nc2ncnn12	0.1	-0.1	68.2*	6.5	8.1	15.7
c1coc(CN2CCC(N3CCOCC3)CC2)c1	0.6	0.6	60.3*	12.0	12.7	16.4
O=C(Nc1nc(-c2cccc([N+](=O)[O-])c2)cs1)c1ccncc1	1.3	-0.2	-3.3	-1.9	.	.
O=C(NC1CCCCC1)c1ccccc1C(F)(F)F	-0.6	0.1	8.1	-4.1	.	.
CCN(CC)CCN(C)Cc1ccc(SC)cc1	-0.2	0.1	37.2	-1.0	.	.
Cc1cccc(C(=O)NCC(=O)OCc2ccccc2)c1	0.9	0.0	-1.0	-3.6	.	.
O=C(Cn1cnc2scc(-c3ccccc3)c2c1=O)Nc1ccc(Cl)cc1	-1.0	0.1	2.4	9.8	.	.
O=[N+]([O-])c1ccc(CN2CCN(Cc3ccc4c(c3)OCO4)CC2)s1	0.8	0.0	56.4*	4.2	6.8	4.3
CCN1/C(=C/c2ccc3cc(C)ccc3[n+]2CC)Sc2cc(NC(C)=O)ccc21	0.2	-0.3	20.3	10.5	.	.
COc1ccc(/C=N\Nc2cc(C)nc(-c3ccccc3O)n2)c(OC)c1	1.0	0.7	5.7	-5.0	.	.
COCc1cc(C)nc2sc(C(=O)O)c(-n3cccc3)c12	-0.2	0.0	5.2	5.9	.	.
O=C(NC1CC1)c1cccc(-c2csc3ccccc23)c1	-0.6	0.3	-10.2	3.1	.	.
COc1ccc(NC(=S)Nc2ccccn2)cc1	0.5	-0.1	-7.5	-70.5	.	.
COc1cccc(CN2CCC(CNc3ccc(-c4ccncc4)cc3)C2)c1 (centres undefined)	-2.0	0.0	62.8*	-6.0	61.4*	11.8	AS interf DR=>6.48
SMILES	GPR151 activ	FBW7 act	MITF primary	TEAD-YAP inh	MITF confirm	AlphaScreen intf2	others
Clc1ccccc1OCCCCN1CCNCC1	-0.7	-0.1	54.5*	-5.8	-6.0	-6.6
COc1cccc(CN2CCN(C(=O)c3ccc(F)cc3)CC2)c1	-1.9	0.5	59.7*	7.3	52.2*	20.6	AS interf DR=>5.27
O=C(Nc1ccc(N2CCOCC2)cc1)NC1CCCCC1	-1.8	-0.2	72.1*	-30.3	-7.7	-4.8
NC(=O)CCN(CCC(N)=O)S(=O)(=O)c1ccc(Br)cc1	1.1	-0.1	-2.1	1.5	.	.
O=C(CCCC[C@@H]1SC[C@@H]2NC(=O)N[C@@H]21)NCCCC[C@H](NC(=O)CCN1C(=O)C=CC1=O)C(=O)O	-2.0	.	123.6*	.	123.7*	100.6*
Fc1cc(F)c(F)c(SCCc2ccncc2)c1F	0.0	0.2	90.2*	-3.4	17.6	21.8
Brc1cccc(CN2CCN(Cc3ccco3)CC2)c1	1.7	-0.1	80.6*	-3.2	26.7	22.2
CC(=O)Nc1cccc(Oc2ccc3c(c2)C(=O)N(c2ccc(C(=O)Oc4ccc(C)c(C)c4)cc2)C3=O)c1	4.6	0.2	9.6	6.6	.	.
Cc1cc(C)n(C(=O)/C=C/c2ccc(Br)cc2)n1	0.3	-0.1	55.4*	-6.5	6.8	16.1
COC(=O)NS(=O)(=O)c1ccccc1Cl	-0.1	0.1	-8.1	-6.7	.	.
COc1ccccc1-c1nc(SC2CCCC2)c2c(=O)n(C)c(=O)n(C)c2n1	1.7	-0.1	7.9	-3.4	.	.
CC1(C)CC(=O)c2cn(-c3ccc(Cl)cc3)c(=N)c(C#N)c2C1	0.6	0.0	54.8*	-8.4	0.7	0.4
COc1cc(OC)c(CN2CCC(N3CCCCC3)CC2)cc1Br	-0.5	0.2	12.0	0.8	.	.
Oc1oc(-c2ccc(Br)cc2)nc1/C=C1\C=Nc2ccccc21	-0.7	0.0	4.7	-8.8	.	.
Cc1cccc(S(=O)(=O)N2CCN(c3cc(-n4cccn4)nc(C)n3)CC2)c1	0.8	-0.1	11.3	-5.4	.	.
COc1cc(CN2CCN(Cc3ccccc3C(F)(F)F)CC2)cc(OC)c1O	-1.4	0.1	67.7*	-1.1	1.6	23.3
O=C(OC1(C(F)(F)F)C(=O)Nc2cc3c(cc21)OCO3)c1ccc(Cl)nc1 (centres undefined)	0.4	-0.3	81.4*	-3.2	70.6*	-24.8	AS interf DR=>7.12
Cc1ccc(OCC(=O)Nc2cc(-c3nc4cc(C(C)C)ccc4o3)ccc2Cl)cc1	-0.8	-0.4	-1.1	6.0	.	.
COc1ccc(Cc2nnc(SCC(=O)Nc3cc(C)on3)o2)cc1	0.1	-0.2	23.1	-3.4	.	.
CCOC(=O)c1ccc(N(Cc2ccccc2)S(C)(=O)=O)cc1	0.7	0.1	13.2	7.5	.	.
COc1cc(CN2CCN(Cc3cccnc3)CC2)cc(OC)c1O	-1.7	0.1	65.7*	0.6	4.3	6.8
C1=C(c2ccccc2)N(c2ccccc2)N=C(Cc2ccccc2)S1	-1.0	-0.1	-2.7	-15.8	.	.
